108 compounds from PubChem BioAssay AID623868 (Vanderbilt High Throughput Screening Facility, 2012) can be followed below.

Hit rate of the full screen: of about 2,100 compounds, about 760 (36%) were called active. A selection follows. A number with no mark means an inactive call.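 Rule for the calls: active = thallium-flux fluorescence traces judged by eye to show enhanced or reduced glutamate response, manual score 1 or -1, so both directions (some results past the limit were not filed as active); inactive = the rest, including fluorescent or raised-baseline compounds.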

The assay in a line: non-GIRK thallium flux modulation in mGlu8 cells, confirmation, counter-screen for GIRK activator project, cell-based, HEK-293 rmGlu8, no GIRK (AID 623868).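 Note: extra codes mark interference with 3 for fluorescent and 4 for baseline rise.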 Particulars: thallium flux fluorescence, at 10 µM, actives lie on both sides, codes: 1 enhancer, -1 blocker, 0 none, thallium stimulus containing EC20 glutamate.
Turning to `CC1CCc2nn(CC(=O)N3CCN(C(=O)c4ccco4)CC3)cc2C1` (stereo not drawn), the manual score is 0.
Then `CC(C)(C)OC(=O)COc1cc(O)c2c(=O)cc(-c3ccccc3)oc2c1`, with 0; and `Cc1ccc(-n2c(CSc3nc(C)cc(C)n3)nnc2SCC(=O)NCc2ccco2)cc1`, with 0.
Regarding `c1ccc(-c2nnc3ccc(N4CCCC4)nn23)cc1`, the manual score is -1 (active).
Turning to `O=C(c1cccc(F)c1)N1CCN(C(=O)c2cc(-c3ccc(Cl)cc3Cl)on2)CC1`, the manual score was 0.
In the case of `COc1ccc(-c2ccnc3nc(Sc4ncc(C(F)(F)F)cc4Cl)nn23)cc1`, the manual score was 0.
With `COc1cccc(NC(=O)CC2COc3ccccc3O2)c1` (stereo not drawn), the manual score was 0.
As to `CC(C)n1cc(NC(=O)c2cc(-c3ccccc3)on2)cn1`, the manual score is 1 (active).
For `CC(C)Cc1nnc(NC(=O)CSc2nc(=O)cc(N)n2-c2ccccc2)s1`, the manual score is 0.
In the case of `O=C(NC(=S)NNC(=O)c1cccs1)c1ccc(Br)o1` it was 1 (active); in that of `CNC(=O)c1ccc2nc(NC(C)=O)sc2c1`, 0.
On to `CCc1cccc(NC(=O)CSC2=NS(=O)(=O)c3ccccc32)c1`, for which the manual score is 0.
As to `CCCCn1c(O)c(N=Nc2ccccn2)c2ccccc21`, the manual score was 1 (active).
As for `CC(/C=N/n1c(C2CCCCC2)n[nH]c1=S)=C\c1ccccc1`, the manual score is 1 (active).
On to `CC1Cc2ccccc2N1C(=S)NC(=O)c1ccc(Cl)cc1Cl` (stereo not drawn), for which the manual score is 1 (active).
As to `COc1cc(C)ccc1OCCOc1cc(C)ccc1Cl`, the manual score is 0.
Take `C/C(=N\NC(=O)c1ccccc1O)c1ccc(Br)s1`: the manual score is 1 (active).
In the case of `O=C(NC(=S)N1CCCCC1)c1cccs1`, the manual score was 1 (active).
With `O=C(CN1C(=O)/C(=C/c2ccccc2F)Oc2ccccc21)N1CCN(c2ccccn2)CC1`, the manual score is 0.
Take `CCCCCCCCCn1c2c(c(=N)c3c1CCC3)CCC2`: the manual score was 0.
On to `COC(=O)c1ccccc1NC(=S)NC(=O)COc1ccc(C)cc1`, for which the manual score is 0.
`CCC1CCCCN1CCCn1c(=S)[nH]c2ccccc2c1=O` (stereo not drawn): the manual score is 1 (active).
With `CCNC(=O)NC(=O)COC(=O)CCCSc1nc2ccccc2[nH]1`, the manual score is 0.
Take `O=C(Nc1cc(Cl)ccc1Oc1ccccc1)c1ccccc1F`: the manual score is 0.
In the case of `O=C1Nc2ccccc2C12OCC1(CO2)COC2(OC1)C(=O)Nc1ccccc12` (stereo not drawn), the manual score was 0.
In the case of `FC(F)(F)c1cccc(NC(=S)NCc2ccccc2)c1`, the manual score was 0.
With `Cc1ccc(NC(=S)Nc2ccc(Cl)c(Cl)c2)c(OC(F)F)c1`, the manual score was 0.
Take `COc1ccc(C(=O)N2C(=S)NC(=O)/C2=C\c2ccc(C)cc2)cc1`: the manual score was 0.5.
Consider `CCCCNC(=S)NC(=O)c1ccc([N+](=O)[O-])cc1`, for which the manual score is 1 (active).
In the case of `S=C(NN=C1CCCCCC1)Nc1ccc(Cl)cc1` it was 1 (active).
In the case of `CN(C(=O)CSC1=Nc2ccccc2C2=NC(c3ccccc3)C(=O)N12)C1CCCCC1` (stereo not drawn), the manual score is -1 (active).
For `O=C(CSc1nnnn1-c1cccc2c1CCCC2)NC1CCCC1`, the manual score is 0.
In the case of `CCN(CC)c1cnn(C/C(=N\OC)c2ccc(Cl)cc2)c(=O)c1Br` it was -1 (active); in that of `CN1C(=O)c2oc3ccccc3c(=O)c2C1c1ccccn1` (stereo not drawn), 0; in that of `CCOC(=O)c1sc(NC(=S)NC(=O)c2ccco2)nc1C`, 1 (active).
Consider `CC(Oc1ccc(Cl)cc1)C(=O)NNC(=S)NC(=O)c1ccco1` (stereo not drawn), for which the manual score is 1 (active).
Regarding `O=C(NN=C1c2ccccc2-c2ccccc21)c1cccc(Br)c1`, the manual score is 1 (active).
Turning to `CC1=C(C)C(c2ccccc2)NC(=S)N1` (stereo not drawn), the manual score was 0.
For the compound `Cc1ccc(C(C(=O)NC2CCCC2)N2CCCC(C)C2)cc1` (stereo not drawn), the manual score is 0.
Regarding `S=c1[nH]ccn1-c1cccc(Cl)c1`, the manual score was 0.
Take `COc1ccc(N2CCN(c3nc4c(c(=O)n(C)c(=O)n4C)n3Cc3ccccc3)CC2)cc1`: the manual score is 0.
`COC(=O)c1ccc(NC(=O)C23CC4CC(C2)CC(n2cncn2)(C4)C3)cc1`: the manual score was 0.
Consider `Cc1ccccc1C(=O)Nc1nc(=S)ss1`, for which the manual score is 1 (active).
With `Cc1ccc(C(=O)NNc2nc3ccccc3nc2C(F)(F)F)cc1`, the manual score was 1 (active).
Regarding `CC(C)c1nc(=S)n(-c2ccccc2)[nH]1`, the manual score was 1 (active).
As to `Cc1cccc(CSc2cccc3cccnc23)c1`, the manual score is 1 (active).
Take `COC(=O)c1ccc2c(=O)n(CC3CCCO3)c(=S)[nH]c2c1` (stereo not drawn): the manual score was 1 (active).
For `CC(CCc1ccccc1)NC(=O)N1CCOCC1` (stereo not drawn), the manual score is 0.
In the case of `CCOC(=O)Cc1csc(NC(=S)NC(=O)c2ccccc2Br)n1` it was 1 (active); in that of `COc1cc(NC(=O)C(=O)NNC(=O)C2CCCCC2)c(OC)cc1Cl`, 1 (active).
Regarding `O=C(Nc1ccccc1-c1nnn(CC(=O)N2CCc3ccccc3C2)n1)C1CCC1`, the manual score was -1 (active).
As for `Cc1ccccc1C(=O)N/N=C/c1ccc([N+](=O)[O-])s1`, the manual score was 0.
In the case of `O=C(CSc1nc2ccc(Cl)cc2[nH]1)Nc1ccc2c(c1)CCC2`, the manual score is 0.
Take `CN=C(C)C1=C(O)C(C(=O)OC)C(C)(C)CC1=O` (stereo not drawn): the manual score was 0.
Turning to `Cc1ccc(-n2nnnc2-c2nc3ccccc3s2)cc1`, the manual score is 0.
For `CC(C)(C)c1nnc(N/N=C/c2ccccc2)n(N)c1=O`, the manual score was 0.
In the case of `S=C(NN=C1C2CC3CC(C2)CC1C3)Nc1ccccc1` it was 1 (active); in that of `N#Cc1c(N)nc(SCc2ccccc2)c(C#N)c1-c1ccco1`, 0; in that of `CCOc1cc(-c2noc(-c3cccnc3)n2)ccc1OC`, 0.
`Cc1ccc2cccc(Oc3nnnn3-c3ccccc3)c2n1`: the manual score is 0.
`CCOC(=O)c1ccc(CNCc2ccc(Br)cc2)cc1`: the manual score was 0.
As for `Cc1cccc(OCC(O)Cn2c(=N)n(CCN3CCCCC3)c3ccccc32)c1` (stereo not drawn), the manual score was 0.
In the case of `COc1ccc(OC)c(C2C(C(=O)c3cc4ccccc4o3)=C(O)C(=O)N2c2cc(C)on2)c1` (stereo not drawn) it was -1 (active); in that of `CCN(CC)CCN1C(=O)c2oc3ccccc3c(=O)c2C1c1ccc(C)cc1` (stereo not drawn), 0.
On to `N#Cc1ccc(-c2csc(NC3=NCCCCC3)n2)cc1`, for which the manual score was 0.
Turning to `CC(C)(C)CC(=O)Nc1ccc(C(N)=O)cc1`, the manual score is 0.
For `Cc1ccccc1-c1nc(CN2CCC(C(=O)NCc3ccco3)CC2)c(C)o1`, the manual score is 0.
For the compound `Cn1c2ccccc2c2cc(C(=O)NNS(=O)(=O)c3ccc(F)cc3)sc21`, the manual score was 0.5.
Take `CCOC(=O)Cn1c(=N)n(Cc2ccccc2F)c2ccccc21`: the manual score is 0.
Consider `CCOC(=O)C1=C(CC)Nc2ccccc2N=C1NC(=O)c1ccc(S(=O)(=O)N(C)C)cc1`, for which the manual score was -0.5.
As for `CN1C=CC2=C(C#N)C(N)C(C#N)(C#N)[C@H](c3ccccc3)[C@H]2C1` (stereo partly drawn), the manual score was 3.
On to `Cc1cc(-c2n[nH]c(=S)n2/N=C/c2ccc(Br)s2)n[nH]1`, for which the manual score was 1 (active).
`S=c1[nH]nc(CSCc2ccc(Cl)cc2Cl)n1-c1ccccc1`: the manual score was 0.
For `CC1Oc2ccccc2C=C1/C=N/NC(=O)c1ccccc1` (stereo not drawn), the manual score is 0.
As for `COc1ccc(/C=C/C(=O)N2CCN(S(=O)(=O)/C=C/c3ccccc3)CC2)cc1OC`, the manual score was 0.
With `CCCCCNC(=O)c1ccc2c(=O)[nH]c3c(C(=O)NCC4CCCO4)sc(=S)n3c2c1` (stereo not drawn), the manual score is -1 (active).
Then `CCN(Cc1ccccc1)C(c1ccccn1)c1nnnn1C1CCCCC1` (stereo not drawn), with 0.
For `COC(=O)C(NC(=O)COc1ccccc1)(Nc1nc2c(s1)CCCC2)C(F)(F)F` (stereo not drawn), the manual score is 0.
Take `COC(=O)COc1ccc(S(=O)(=O)Nc2ccccc2C(=O)OC)cc1`: the manual score is -0.5.
As for `Cc1ccc(NC(=O)Cn2cccc2)cc1Cl`, the manual score is 0.
With `Cc1ccccc1C(=O)NNC(=O)C(=O)Nc1cccc(Cl)c1C`, the manual score is 1 (active).
Then `Cn1c(CNc2nc3ccccc3n2CCN2CCCCC2)nc2ccccc21`, with 0; and `CCN(C(=O)COc1cc(=O)n(CC)c2ccccc12)c1cc(Cl)ccc1OC`, with 0; and `Cc1nn2c(NCCCN(C)C)c3c(nc2c1-c1ccccc1)CCC3`, with 0.
Turning to `Cc1cccc(C(=O)NC(=S)NNC(=O)c2ccccc2Cl)c1`, the manual score is 1 (active).
On to `O=C(NC(=S)Nc1ccccc1N1CCCCC1)c1ccco1`, for which the manual score was 0.
Regarding `CCCc1ccc(C(=O)N2CCN(c3ccccc3OCC)CC2)cc1`, the manual score is -1 (active).
With `COc1ccc(NC(=S)Nc2ccc(OCc3ccccc3)cc2)cc1OC`, the manual score was 0.
For the compound `O=C(Nc1nc2ccccc2s1)c1cc(-c2ccccc2)nn1-c1ccccc1`, the manual score was 0.
Regarding `COC(=O)C(C)N(C(=O)c1cccc(Cl)c1)c1c(C)cccc1C` (stereo not drawn), the manual score was -1 (active).
In the case of `Cc1c(Cl)cccc1NC(=S)/C(=C(\[O-])c1ccc(Cl)s1)[n+]1ccccc1`, the manual score was 0.
As for `CCCc1nc2ccccc2c(=O)n1/N=C/c1c(C)[nH]n(-c2ccc(C)cc2)c1=O`, the manual score is 1 (active).
Take `C/C(=N\NC(=S)NCCc1ccccc1)c1cccs1`: the manual score is 3.
In the case of `C=CCNC(=S)Nc1nc2c(cc1C(=O)OCC)CCCC2`, the manual score is 1 (active).
Then `Cc1cc(C)nc(N(C#N)Cc2ccc(Br)cc2)n1`, with 0; and `CC(C)COc1ccc(Cc2cnc(N)nc2N)cc1`, with 0.
As for `O=C(CSc1nc2ccccc2[nH]1)NC1CCCc2ccccc21` (stereo not drawn), the manual score was 0.
`CC(=O)C1=C(C)NC(SCC(=O)c2ccc(Cl)cc2Cl)=C(C#N)C1c1ccco1` (stereo not drawn): the manual score is -1 (active).
Then `COc1cccc(NC(=O)C(Sc2nc3ccccc3c(=O)n2CC(C)C)c2ccccc2)c1` (stereo not drawn), with 1 (active); and `S=C(Nc1ccc(Oc2ccccc2)cc1)NC1CCCC1`, with 0; and `CCN(CC)CCN(CC)Cc1ccccc1Br`, with 0.
For the compound `Cn1c(N2CCCC2)nc2c1c(=O)n(Cc1ccc(Cl)cc1)c(=O)n2C`, the manual score is 0.
With `COc1ccc(OCC(=O)NC(=S)Nc2ccc(N3CCOCC3)c(Cl)c2)cc1`, the manual score was 0.
Regarding `CCOC(=O)c1ccccc1NC(=O)CSc1nnc(COc2ccccc2)n1CC`, the manual score is 0.
Take `COC(=O)c1[nH]c2ccc(C)cc2c1NC(=O)CCN1CCN(Cc2ccc3c(c2)OCO3)CC1`: the manual score was 0.
In the case of `S=c1[nH]nc(-c2ccccn2)n1/N=C/c1ccc(Br)s1` it was 1 (active); in that of `Cc1c(C)[n+](=O)c2c(n1[O-])CCC2`, 0; in that of `Cc1cc(C)c2[nH]c(=S)cc(C)c2c1`, 1 (active).
